Laboratory results as given in PubChem BioAssay (NCATS).
Inconclusive results are not listed. Active and inactive are the calls of the source. Calls follow the shape of the dose curve; as a rule, active = well fitted activation curve with a large enough effect in the main read-out, with a control signal flat (not every such curve was filed as active); inconclusive = small, poorly fitted or top-dose-only effect, or effect the other way, or a change in a side signal; inactive = flat fitted curve, though single readings scatter.

Target: 3',5'-cyclic-AMP phosphodiesterase 4B (Homo sapiens) (UniProt Q07343)
Sequence (Q07343 whole entry, looked up): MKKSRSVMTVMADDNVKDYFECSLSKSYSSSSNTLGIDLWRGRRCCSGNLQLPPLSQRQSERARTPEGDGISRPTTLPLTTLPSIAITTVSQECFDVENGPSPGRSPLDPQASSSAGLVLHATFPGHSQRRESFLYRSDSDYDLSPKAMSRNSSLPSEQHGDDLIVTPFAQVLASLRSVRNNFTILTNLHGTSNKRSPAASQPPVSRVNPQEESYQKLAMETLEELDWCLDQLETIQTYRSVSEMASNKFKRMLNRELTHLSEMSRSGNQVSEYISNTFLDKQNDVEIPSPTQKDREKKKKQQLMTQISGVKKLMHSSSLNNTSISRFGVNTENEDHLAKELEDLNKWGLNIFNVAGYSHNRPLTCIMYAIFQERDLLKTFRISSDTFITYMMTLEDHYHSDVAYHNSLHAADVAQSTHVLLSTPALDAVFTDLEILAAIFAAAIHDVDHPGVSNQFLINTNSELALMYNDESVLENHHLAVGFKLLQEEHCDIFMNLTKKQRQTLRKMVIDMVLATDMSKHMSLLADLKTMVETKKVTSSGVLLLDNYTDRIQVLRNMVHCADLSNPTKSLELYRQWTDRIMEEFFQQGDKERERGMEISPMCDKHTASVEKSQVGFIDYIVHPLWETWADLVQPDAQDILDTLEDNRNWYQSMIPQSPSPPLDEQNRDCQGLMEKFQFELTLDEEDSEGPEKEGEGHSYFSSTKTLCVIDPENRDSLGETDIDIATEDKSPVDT
Test: qHTS Assay for Inhibitors of PDE-IV (AID 607)
Conditions: HEK293 ACTOne CNG channel cells, membrane potential fluorescence; series mostly up to 22.9 µM
Method in brief: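 The readout is membrane depolarisation from a cAMP-sensing CNG channel, detected with a potential dye at ex 535/em 590. Cells were HEK293-derived (endogenous PDE-IV) at 1000 cells/well, titrated up to 22.9 uM final.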

Potency, inactive:
Cc1ccc(Nc2nnc(-c3ccc4c(c3)OCO4)o2)c(C)c1
CN[C@@H](c1ccncc1)[C@@H](NC)c1ccncc1
Cc1cnc(CNc2nc(-c3cccnc3)nc3ccccc23)cn1
C(=N/Nc1nnc2c(n1)[nH]c1ccccc12)/c1cccnc1
CC(C)[C@@H]1OC(=O)C=CC=CC=CC=CC=CC[C@@H](O)[C@H](C)[C@@H](O)C[C@H](O)C[C@H](O)C[C@H](O)C[C@H](O)C[C@H](O)C[C@H](O)C=C[C@@H]1C
COc1ccc2c(c1)Cc1cc(N=[N+]([O-])c3ccc4c(c3)Cc3cc(OC)ccc3-4)ccc1-2
Nc1nc(SC/C=C\c2ccccc2)c2[nH]cnc2n1
O=C(CC(=O)c1ccncc1)c1ccccc1
O=c1oc2cc(N=Cc3ccc4c(c3)OCO4)ccc2c2ccccc12
CSC1(SC2=NCCN2)SC2(NCCN2)S1
O[C@@H](C1=C/C(=C\c2ccncc2)c2ccccc21)c1ccncc1
Nc1nc(SCCc2ccccc2)c2[nH]cnc2n1
Nc1nc(SCc2ccccc2[N+](=O)[O-])c2[nH]cnc2n1
O=S(=O)(c1cnccc1N1CCN(CCO)CC1)N1CCCC1
COc1ccc(Oc2ncc3nc(C)c(=O)n(-c4ccc(OC)cc4)c3n2)cc1
Cn1ncc2c(NCCc3ccccc3)nc(Cl)nc21
C/C(=N/Nc1ccc2ccccc2n1)c1ccccc1O
Nc1[nH]c(=S)[nH]c(=O)c1N=Nc1c(Br)cc(S(N)(=O)=O)cc1Br
COc1ccc(C[C@@H]2C(=O)N[C@H](C)C(=O)N(C)[C@@H]3Cc4ccc(cc4)Oc4cc(ccc4O)C[C@H](C(=O)N[C@@H](C)C(=O)N[C@H](C)C(=O)N2C)N(C)C3=O)cc1
O=C(O)c1ccc(SSc2ccc(C(=O)O)cn2)nc1
Cc1ccc(S(=O)(=O)Nc2cc(=O)[nH]c3c2CCC3)cc1
BrC(c1cccc2ccccc12)c1cccc2ccccc12
c1ccc(C[C@@H](Nc2cccnc2)c2ccccc2)cc1
N=C(N)S[C@H]1c2ccccc2-c2cc([N+](=O)[O-])ccc21
CC(C)(C)C(=O)[C@H]([C@@H](c1ccccc1)N1CCOCC1)N1CCOCC1
O=C(O)CCc1nc(-c2ccccc2-n2cccc2)no1
O=C(O)/C(=C\c1ccccc1)Cc1ccccc1
O=S(=O)(O)c1cc(O)c2c(N=Cc3ccccc3O)cc(S(=O)(=O)O)cc2c1
Cn1c(=S)c2[nH]c(SCc3cccnc3)nc2n(C)c1=O
CC(C)N1CCN(c2ccncc2S(=O)(=O)N2CCCCC2)CC1
Cc1cc2c(cc1C)NC1=C(N2)O[C@H](c2c[nH]c3ccc(COc4ccccc4)cc23)C1=O
COc1cc(Cl)c(CC(=O)c2c[nH]c3ccccc23)cc1OC
Cc1ccc2c(c1)N[C@H](c1ccc(C(=O)O)cc1)c1cccn1-2
COc1ccc2c(Cl)cc(NC(=S)Nc3ccccc3)nc2c1
c1ccc2c(c1)-c1nc3ccccc3cc1[C@H]2N1CCOCC1
Nc1cccc(OCc2nc(N)nc(N)c2-c2ccc(Cl)cc2)c1
CC1=C/C(=C(/c2ccc(O)c(C)c2)c2ccccc2C(=O)O)C=CC1=O
N#C/C(=C\Nc1ccccn1)C(=O)c1ccco1
Cn1c(=O)c2[nH]c(CCCCc3nc4c([nH]3)c(=O)n(C)c(=S)n4C)nc2n(C)c1=S
